# From PubChem BioAssay (Tox21)
# Values joined by “and” are separate entries in the source; they are usually repeats but may differ in a detail not shown here. Identical values can stand only once. Results filed as inconclusive are left out. A call without a number means that no potency is given here. A structure can be active in one record and inactive in another. Active and inactive are the calls of the source. The call rests on the fitted dose curve; in most records, active means well fitted curve in the direction sought with a large enough effect in the repeat runs; inconclusive means weak or mixed curves; inactive means no such curve, though single readings can be large; an effect the other way counts as inactive or inconclusive.
# Key:
# [1] = target: Cytochrome P450 2D6 (Homo sapiens) (UniProt P10635); assay: Cytochrome P450 Family 2 Subfamily D Member 6 (CYP2D6) small molecule antagonists: luciferase reporter qHTS assay (AID 1671196); further: nearly all actives have a fitted effect of over 50% in size; on activity change, negative = inhibition: series mostly up to about 120 µM
# Sequence of Cytochrome P450 2D6 (Homo sapiens) (P10635 whole entry, looked up): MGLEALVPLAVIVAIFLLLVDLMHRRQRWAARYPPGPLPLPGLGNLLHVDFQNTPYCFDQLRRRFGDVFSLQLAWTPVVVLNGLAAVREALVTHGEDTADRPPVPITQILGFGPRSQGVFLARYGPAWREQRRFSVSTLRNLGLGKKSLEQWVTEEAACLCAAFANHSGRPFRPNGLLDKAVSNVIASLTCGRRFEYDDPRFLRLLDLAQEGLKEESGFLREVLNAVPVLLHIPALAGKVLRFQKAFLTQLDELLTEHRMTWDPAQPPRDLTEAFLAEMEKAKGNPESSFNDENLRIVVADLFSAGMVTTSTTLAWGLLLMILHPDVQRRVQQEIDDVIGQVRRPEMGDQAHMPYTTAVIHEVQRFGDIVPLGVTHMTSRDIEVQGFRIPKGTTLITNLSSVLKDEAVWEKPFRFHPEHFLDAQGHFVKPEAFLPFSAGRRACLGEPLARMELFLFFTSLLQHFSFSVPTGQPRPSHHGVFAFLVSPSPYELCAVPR
# Method in brief: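 Luminescence (RLU), read 20 min after detection reagent, indicated CYP2D6 conversion of proluciferin to luciferin during a 1 h NADPH-dependent reaction at room temperature.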
# [2] = target: Cytochrome P450 2C19 (Homo sapiens) (UniProt P33261); assay: Cytochrome P450 Family 2 Subfamily C Member 19 (CYP2C19) small molecule antagonists: luciferase reporter qHTS assay (AID 1671197); further: nearly all actives have a fitted effect of over 65% in size; on activity change, negative = inhibition: series mostly up to about 120 µM
# Sequence of Cytochrome P450 2C19 (Homo sapiens) (P33261 whole entry, looked up): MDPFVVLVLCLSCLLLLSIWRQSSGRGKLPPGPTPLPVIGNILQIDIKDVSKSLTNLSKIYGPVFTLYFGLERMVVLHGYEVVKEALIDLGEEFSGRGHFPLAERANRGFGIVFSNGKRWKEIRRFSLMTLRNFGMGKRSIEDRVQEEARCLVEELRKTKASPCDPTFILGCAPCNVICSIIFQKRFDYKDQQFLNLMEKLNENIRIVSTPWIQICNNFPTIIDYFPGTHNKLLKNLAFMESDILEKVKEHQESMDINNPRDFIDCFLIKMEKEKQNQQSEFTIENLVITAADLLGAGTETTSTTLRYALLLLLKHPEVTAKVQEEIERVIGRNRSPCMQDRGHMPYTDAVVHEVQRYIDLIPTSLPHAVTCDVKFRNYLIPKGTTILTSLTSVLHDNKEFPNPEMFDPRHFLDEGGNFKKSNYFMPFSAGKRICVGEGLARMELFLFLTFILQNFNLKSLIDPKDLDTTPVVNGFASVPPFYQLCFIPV
# Method in brief: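 Quantitative high-throughput screen of the Tox21 library using CYP2C19 with proluciferin substrate. Reaction: NADPH regeneration, 37C, 1 h, after 10 min compound preincubation at room temperature. Readout: luminescence.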
# [3] = target: Cytochrome P450 2C9 (Homo sapiens) (UniProt P11712); assay: Cytochrome P450 Family 2 Subfamily C Member 9 (CYP2C9) small molecule antagonists: luciferase reporter qHTS assay (AID 1671198); further: nearly all actives have a fitted effect of over 50% in size; on activity change, negative = inhibition: series mostly up to about 120 µM
# Sequence of Cytochrome P450 2C9 (Homo sapiens) (P11712 whole entry, looked up): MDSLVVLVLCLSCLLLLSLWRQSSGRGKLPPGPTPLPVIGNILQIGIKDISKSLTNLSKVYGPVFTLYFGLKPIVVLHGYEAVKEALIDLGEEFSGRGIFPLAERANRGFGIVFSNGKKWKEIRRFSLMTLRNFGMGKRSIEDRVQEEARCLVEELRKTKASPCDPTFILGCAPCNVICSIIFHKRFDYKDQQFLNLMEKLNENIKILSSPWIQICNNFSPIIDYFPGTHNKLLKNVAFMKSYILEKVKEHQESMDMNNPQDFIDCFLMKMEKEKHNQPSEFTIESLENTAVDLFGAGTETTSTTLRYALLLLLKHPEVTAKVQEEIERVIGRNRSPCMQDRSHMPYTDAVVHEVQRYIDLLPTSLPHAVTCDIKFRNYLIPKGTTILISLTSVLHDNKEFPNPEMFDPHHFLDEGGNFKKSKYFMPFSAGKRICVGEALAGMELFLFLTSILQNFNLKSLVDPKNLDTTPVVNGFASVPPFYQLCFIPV
# Method in brief: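 P450-Glo proluciferin substrate with CYP2C9 enzyme; 10 min RT preincubation, then NADPH regeneration 1 h at 37C; luciferin detection reagent 20 min RT, luminescence in relative luminescence units.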
# [4] = target: Cytochrome P450 1A2 (Homo sapiens) (UniProt P05177); assay: Cytochrome P450 Family 1 Subfamily A Member 2 (CYP1A2) small molecule antagonists: luciferase reporter qHTS assay (AID 1671199); further: nearly all actives have a fitted effect of over 50% in size; on activity change, negative = inhibition: series mostly up to about 120 µM
# Sequence of Cytochrome P450 1A2 (Homo sapiens) (P05177 whole entry, looked up): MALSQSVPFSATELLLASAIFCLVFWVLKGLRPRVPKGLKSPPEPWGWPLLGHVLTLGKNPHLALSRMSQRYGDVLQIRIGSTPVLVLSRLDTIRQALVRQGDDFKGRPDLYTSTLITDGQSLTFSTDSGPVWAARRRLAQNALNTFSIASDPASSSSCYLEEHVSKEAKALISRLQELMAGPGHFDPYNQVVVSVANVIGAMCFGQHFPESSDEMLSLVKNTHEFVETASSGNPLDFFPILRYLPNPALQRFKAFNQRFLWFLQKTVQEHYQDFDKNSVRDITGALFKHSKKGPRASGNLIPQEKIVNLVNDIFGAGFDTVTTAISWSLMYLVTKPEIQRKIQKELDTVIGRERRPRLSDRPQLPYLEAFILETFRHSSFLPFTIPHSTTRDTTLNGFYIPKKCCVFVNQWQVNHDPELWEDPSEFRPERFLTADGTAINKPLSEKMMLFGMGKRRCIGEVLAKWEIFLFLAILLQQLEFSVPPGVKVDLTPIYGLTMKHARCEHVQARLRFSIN
# Method in brief: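 CYP1A2 turnover of a luminogenic substrate was quantified after 1 h with NADPH regeneration at room temperature. Furafylline served as positive control.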
# [5] = target: Voltage-gated inwardly rectifying potassium channel KCNH2 (Homo sapiens) (UniProt Q12809); assay: Human Ether-a-go-go-Related Gene (hERG) channel small molecule antagonists: fluorescence cell-based qHTS assay (AID 1671200); further: nearly all actives have a fitted effect of over 50% in size; on activity change, negative = inhibition: series mostly up to about 77 µM
# Sequence of Voltage-gated inwardly rectifying potassium channel KCNH2 (Homo sapiens) (Q12809 whole entry, looked up): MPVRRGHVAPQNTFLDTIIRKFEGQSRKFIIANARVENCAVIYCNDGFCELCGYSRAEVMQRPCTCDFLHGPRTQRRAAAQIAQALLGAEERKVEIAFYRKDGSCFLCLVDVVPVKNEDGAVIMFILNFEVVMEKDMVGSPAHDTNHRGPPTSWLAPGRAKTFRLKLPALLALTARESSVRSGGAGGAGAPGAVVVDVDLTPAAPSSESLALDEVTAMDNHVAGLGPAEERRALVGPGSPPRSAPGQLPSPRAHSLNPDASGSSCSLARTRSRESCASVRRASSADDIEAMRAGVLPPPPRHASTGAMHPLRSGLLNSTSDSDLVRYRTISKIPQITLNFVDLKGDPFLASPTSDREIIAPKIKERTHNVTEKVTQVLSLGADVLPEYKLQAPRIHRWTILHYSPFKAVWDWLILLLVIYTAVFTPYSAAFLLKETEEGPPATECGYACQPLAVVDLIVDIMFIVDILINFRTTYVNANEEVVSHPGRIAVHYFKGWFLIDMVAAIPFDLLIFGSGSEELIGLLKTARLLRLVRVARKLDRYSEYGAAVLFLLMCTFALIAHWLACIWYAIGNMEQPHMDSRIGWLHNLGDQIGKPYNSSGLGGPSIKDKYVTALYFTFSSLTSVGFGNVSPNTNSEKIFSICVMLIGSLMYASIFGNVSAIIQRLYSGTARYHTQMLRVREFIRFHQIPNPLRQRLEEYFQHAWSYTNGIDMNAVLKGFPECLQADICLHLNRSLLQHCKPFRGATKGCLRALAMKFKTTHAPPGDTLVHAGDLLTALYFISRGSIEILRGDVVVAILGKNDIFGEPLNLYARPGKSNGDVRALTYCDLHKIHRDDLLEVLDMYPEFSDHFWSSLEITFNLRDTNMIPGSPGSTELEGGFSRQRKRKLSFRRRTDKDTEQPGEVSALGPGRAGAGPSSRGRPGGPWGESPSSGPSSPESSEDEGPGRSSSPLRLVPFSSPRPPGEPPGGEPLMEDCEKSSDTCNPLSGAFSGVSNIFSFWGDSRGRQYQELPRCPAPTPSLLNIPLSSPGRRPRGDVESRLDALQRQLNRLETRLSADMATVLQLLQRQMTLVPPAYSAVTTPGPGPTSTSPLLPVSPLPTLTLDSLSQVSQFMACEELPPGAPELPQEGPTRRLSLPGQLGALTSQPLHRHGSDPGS
# Method in brief: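 Thallium flux as potassium surrogate: FluxOR II dye loaded 1 h at room temperature into hERG-expressing U2OS cells, then stimulus buffer added after 10 min. Kinetic 480 nm excitation/540 nm emission read, 2 min.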
# [6] = target: Cytochrome P450 3A4 (Homo sapiens) (UniProt P08684); assay: Cytochrome P450 Family 3 Subfamily A Member 4 (CYP3A4) small molecule antagonists: luciferase reporter qHTS assay (AID 1671201); further: nearly all actives have a fitted effect of over 50% in size; on activity change, negative = inhibition: series mostly up to about 120 µM
# Sequence of Cytochrome P450 3A4 (Homo sapiens) (P08684 whole entry, looked up): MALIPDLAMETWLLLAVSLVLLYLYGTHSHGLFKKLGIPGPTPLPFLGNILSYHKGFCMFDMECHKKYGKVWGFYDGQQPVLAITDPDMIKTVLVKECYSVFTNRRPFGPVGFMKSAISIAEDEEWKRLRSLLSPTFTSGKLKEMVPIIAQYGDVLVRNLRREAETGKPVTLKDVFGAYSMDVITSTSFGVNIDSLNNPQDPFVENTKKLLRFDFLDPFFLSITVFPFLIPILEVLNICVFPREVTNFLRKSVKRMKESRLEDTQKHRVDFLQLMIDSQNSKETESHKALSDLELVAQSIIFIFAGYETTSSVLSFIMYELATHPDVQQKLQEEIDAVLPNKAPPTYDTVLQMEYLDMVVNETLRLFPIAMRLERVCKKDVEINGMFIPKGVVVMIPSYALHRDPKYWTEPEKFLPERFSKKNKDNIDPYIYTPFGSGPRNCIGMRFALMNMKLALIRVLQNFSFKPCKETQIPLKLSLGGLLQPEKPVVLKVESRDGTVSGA
# Method in brief: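 Recombinant human CYP3A4 converts a proluciferin substrate to luciferin over 1 h at room temperature after NADPH regeneration solution is added (compound preincubated 10 min); detection reagent stops reaction, luminescence read 20 min later as relative units.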
# Potency means the concentration at half of the fitted maximal effect.
SMILES,Potency [1],Potency [2],Potency [3],Potency [4],Potency [5],Potency [6],"activity change, negative = inhibition [2]","activity change, negative = inhibition [4]"
CCCCC(CC)COCC1CO1 (stereo not drawn),inactive,inactive,inactive,inactive,inactive,inactive,–,–
CCCCC(CC)COP(=O)(OCC(CC)CCCC)OCC(CC)CCCC (stereo not drawn),inactive,inactive and 71 µM (active),inactive,inactive,inactive,inactive and 5.64 µM (active),–,–
c1cc(N(CC2CO2)CC2CO2)ccc1OCC1CO1 (stereo not drawn),56.4 µM (active),inactive and 79.6 µM (active),63.4 µM (active) and 39.9 µM (active),63.3 µM (active),inactive,inactive,–,–
OC1CCCCCCCCCCC1,inactive,inactive,inactive,25.2 µM (active),inactive,–,–,–
C=C(C)C1CC=C(C)CC1 (stereo not drawn),inactive,inactive,inactive,inactive,inactive,inactive,–,–
Cc1ncc[nH]1,inactive,39.8 µM (active) and inactive,inactive,inactive,inactive,–,–,–
CCCc1c(OCCCCc2nn[nH]n2)ccc(C(C)=O)c1O,inactive,159 nM (active) and 174 nM (active),159 nM (active) and 246 nM (active),35.6 µM (active) and 30.9 µM (active),inactive,–,–,–
COc1ccc(C(=O)CC(=O)c2ccc(C(C)(C)C)cc2)cc1,38.3 µM (active) and inactive,8.57 µM (active) and inactive,21.5 µM (active),34.1 µM (active),inactive,inactive,–,–
CN1C(C(=O)Nc2ccccn2)=C(O)c2ccccc2S1(=O)=O,40.3 µM (active) and inactive,inactive,12.7 µM (active) and 13.8 µM (active),inactive,inactive,inactive,–,–
CCC(C)CO (stereo not drawn),inactive,35.1 µM (active) and inactive,inactive,inactive,inactive,inactive,–,–
Nc1ncnc2nc[nH]c12,inactive,inactive,inactive,inactive,inactive,inactive,–,–
C#C[C@]1(O)CC[C@H]2[C@@H]3CCc4cc(OC)ccc4[C@H]3CC[C@@]21C,inactive,3.56 µM (active) and 2.19 µM (active),5.64 µM (active) and 6.92 µM (active),7.1 µM (active) and 9.77 µM (active),inactive,–,–,–
S=C(NC1CCCCC1)NC1CCCCC1,31.1 µM (active) and 22.4 µM (active),7.81 µM (active) and 8.94 µM (active),12.4 µM (active) and 35.6 µM (active),78.1 µM (active) and inactive,inactive,17.5 µM (active) and 28.3 µM (active),–,–
CC1=CC2C3CC(C=C3C)C2C1 (stereo not drawn),inactive,inactive and 39.9 µM (active),inactive,inactive,inactive,inactive and 12.6 µM (active),–,–
O=C(Nc1ccc([N+](=O)[O-])cc1Cl)c1cc(Cl)ccc1O,inactive,–,25.2 µM (active),20 µM (active),inactive,–,-2.19% [at 23.6 µM] (inactive),-15.9% [at 23.6 µM] (inactive)
CCCCNS(=O)(=O)c1ccccc1,inactive,7.01 µM (active) and 17.8 µM (active),35.1 µM (active) and 35.6 µM (active),inactive,inactive,inactive,–,–
Cc1cccc(N(C)C(=S)Oc2ccc3ccccc3c2)c1,inactive,1.26 µM (active) and 977 nM (active),8.94 µM (active) and 6.92 µM (active),10 µM (active) and 9.77 µM (active),–,–,–,–
C=CC(C)(CCC=C(C)C)OC(C)=O (stereo not drawn),inactive,inactive and 17.8 µM (active),inactive and 35.6 µM (active),inactive,inactive,inactive and 28.3 µM (active),–,–
O=CCc1ccccc1,inactive,19.9 µM (active) and 5.64 µM (active),25 µM (active) and 5.03 µM (active),39.9 µM (active),inactive,inactive,–,–

SMILES,Potency [1],Potency [2],Potency [3],Potency [4],Potency [5],Potency [6],"activity change, negative = inhibition [2]","activity change, negative = inhibition [4]"
CC(=O)O[C@]1(C(C)=O)CC[C@H]2[C@@H]3C=C(Cl)C4=CC(=O)[C@@H]5C[C@@H]5[C@]4(C)[C@H]3CC[C@@]21C,inactive,inactive and 39.9 µM (active),15.9 µM (active) and 31.7 µM (active) and 13.8 µM (active),inactive,inactive,inactive,–,–
CC(C)OC=O,inactive,inactive,inactive,inactive,inactive,inactive,–,–
CC(C)Oc1ccc2c(=O)c(-c3ccccc3)coc2c1,inactive,inactive,17.4 µM (active) and 27.5 µM (active),12.3 µM (active) and 6.45 µM (active),inactive,inactive,–,–
CC(=O)C1(C)CC2=C(CCCC2(C)C)CC1C (stereo not drawn),inactive,inactive,inactive,inactive,inactive,inactive,–,–
COC(C)COC(C)COC(C)CO (stereo not drawn),inactive,inactive,22.4 µM (active),inactive,inactive,inactive,–,–
O=C(Nc1ccc(Cl)cc1)Nc1ccc(Cl)c(Cl)c1,inactive,5 µM (active) and 7.1 µM (active) and 8.71 µM (active),5 µM (active) and 5.64 µM (active) and 4.9 µM (active),17.8 µM (active) and 22.4 µM (active) and 17.4 µM (active),inactive,inactive,–,–
Cc1cccc(C(=O)O)c1,inactive,inactive,inactive,inactive,inactive,inactive,–,–
CC(=O)Oc1ccccc1C(=O)Nc1ncc([N+](=O)[O-])s1,7.25 µM (active) and 7.76 µM (active),3.63 µM (active) and 2.45 µM (active),4.57 µM (active) and 2.75 µM (active),6.46 µM (active) and 7.76 µM (active),inactive,–,–,–
Nc1ccc(Cl)cc1Cl,inactive,inactive,inactive,31.4 µM (active) and 39.9 µM (active),inactive,–,–,–
O=Cc1ccccc1O,inactive,inactive,inactive,inactive,inactive,inactive,–,–
Cc1cccc([N+](=O)[O-])c1C,inactive,inactive,inactive,inactive,inactive,inactive,–,–
Nc1ccc(Nc2ccccc2)cc1,35.2 µM (active) and 35.6 µM (active),24.9 µM (active) and 10 µM (active) and 12.6 µM (active),15.7 µM (active) and 25.2 µM (active) and 10 µM (active),35.2 µM (active) and 35.6 µM (active) and 31.7 µM (active),inactive,5.58 µM (active) and 11.3 µM (active) and 7.96 µM (active),–,–
OCCO,34.6 µM (active) and inactive,inactive,inactive,inactive,inactive,inactive,–,–
NC=O,inactive,inactive,inactive,inactive,inactive,inactive,–,–
Cc1c(OCC(F)(F)F)ccnc1CS(=O)c1nc2ccccc2[nH]1 (stereo not drawn),2.83 µM (active) and 1.23 µM (active),5.64 µM (active) and 3.89 µM (active),35.6 µM (active) and 12.3 µM (active),31.7 µM (active) and 13.8 µM (active),inactive,–,–,–
O=C(COc1ccc(Cl)cc1)N1CCN(Cc2ccc3c(c2)OCO3)CC1,1.59 µM (active) and 2.45 µM (active),17.8 µM (active) and 17.4 µM (active),28.3 µM (active) and 13.8 µM (active),28.3 µM (active) and 17.4 µM (active),19.5 µM (active) and 8.49 µM (active),–,–,–
CCCCC/C=C/C=C/C=O,inactive and 35.6 µM (active),31.4 µM (active) and 39.9 µM (active),35.6 µM (active),inactive and 71 µM (active),inactive,inactive and 39.9 µM (active),–,–
Clc1nc(Cl)c(Cl)c(Cl)c1Cl,inactive,31.9 µM (active),inactive,inactive,inactive,inactive,–,–
C/C=C/C(=O)O,inactive,inactive,inactive,inactive,inactive,inactive,–,–
